# The campaign covered roughly 2,700 compounds. About 160 (5.9%) showed an effect of 50% or more. For the sample, strong results were picked, then their nearest neighbours and some compounds at random.
# Molecular target: Nonstructural protein 3 (Zika virus) (UniProt A0A024AXB9)
# [1] = PRVABC59, Concentration 15.0 uM, Number of replicates 1.0
# [2] = PRVABC59, Concentration 50.0 uM, Number of replicates 1.0
# Chain of Nonstructural protein 3 (Zika virus) (A0A024AXB9 as listed by the source): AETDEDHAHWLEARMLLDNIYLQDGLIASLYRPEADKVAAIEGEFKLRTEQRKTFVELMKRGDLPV
structure (smiles),measurement,setting,value
CN(C)c1ccc(C(=O)Nc2cc(Cl)cc(C(=O)NC(C)(C)CO)c2)nc1,inhibition,"PRVABC59, Concentration 49.5 uM, Number of replicates 2.0, Standard deviation 3.9613998246279105 %",-1.53%
same,inhibition,"PRVABC59, Concentration 99.01 uM, Number of replicates 2.0, Standard deviation 2.7948399639930708 %",0.849%
Cc1cc(CO)c2cccc(NC(=O)c3cccc(Cn4cncn4)c3)c2n1,inhibition,"PRVABC59, Concentration 49.95 uM, Number of replicates 2.0, Standard deviation 2.574308180740061 %",-0.138%
same,inhibition,"PRVABC59, Concentration 99.9 uM, Number of replicates 2.0, Standard deviation 1.9018768762288814 %",11.1%
Cc1cnccc1NC(=O)c1ccccc1-c1nc(C(C)C)no1,inhibition,"PRVABC59, Concentration 49.5 uM, Number of replicates 2.0, Standard deviation 0.2610834999883118 %",-0.098%
same,inhibition,"PRVABC59, Concentration 99.01 uM, Number of replicates 2.0, Standard deviation 1.3020487023400833 %",-0.148%
same,inhibition,"PRVABC59, Concentration 198.0 uM, Number of replicates 2.0, Standard deviation 1.8545350914642316 %",0.672%
O=C(c1cc(Cl)ccc1NS(=O)(=O)c1ccc(Oc2ccccc2Cl)cc1)N1CCN(c2ccc(Br)cn2)CC1,inhibition,[1],18.6%
O=C(NCCc1ccc(Cl)cc1Cl)c1cc(Cl)ccc1NS(=O)(=O)c1ccc(Oc2ccccc2Cl)cc1,inhibition,[1],27.1%
CN1CCN(C(=O)C2CCN(C(=O)C3CCN(c4ccc(C=O)cc4)CC3)CC2)CC1,inhibition,[2],21.1%
O=Cc1ccc(N2CCC(C(=O)N3CCC(N4CCCC4=O)CC3)CC2)cc1,inhibition,[2],23.2%
O=C(Nc1cc(Cl)cc([N+](=O)[O-])c1O)c1cc(Cl)ccc1NS(=O)(=O)c1ccc(Oc2ccccc2Cl)cc1,inhibition,[1],92.4%
O=C(Nc1ccccc1)c1cc(Cl)ccc1NS(=O)(=O)c1ccc(Oc2ccccc2Cl)cc1,inhibition,[1],54.2%
O=C(Nc1ccc2ccccc2c1O)c1cc(Cl)ccc1NS(=O)(=O)c1ccc(Oc2ccccc2Cl)cc1,inhibition,[1],14%
O=C(Nc1cc(Cl)cc(Cl)c1O)c1cc(Cl)ccc1NS(=O)(=O)c1ccc(Oc2ccccc2Cl)cc1,inhibition,[1],74.3%
O=C(Nc1ccc(O)cc1[N+](=O)[O-])c1cc(Cl)ccc1NS(=O)(=O)c1ccc(Oc2ccccc2Cl)cc1,inhibition,[1],32.2%
CCCOc1ccc(NC(=O)c2cc(Cl)ccc2NS(=O)(=O)c2ccc(Oc3ccccc3Cl)cc2)cc1,inhibition,[1],43.9%
O=C(Nc1ccc([N+](=O)[O-])cc1)c1cc(Cl)ccc1NS(=O)(=O)c1ccc(Oc2ccccc2Cl)cc1,inhibition,[1],29.8%
O=C(Nc1ccc(Oc2ccccc2Cl)cc1)c1cc(Cl)ccc1NS(=O)(=O)c1ccc(Oc2ccccc2Cl)cc1,inhibition,[1],19.7%
O=C(Nc1ccc([N+](=O)[O-])c2ccccc12)c1cc(Cl)ccc1NS(=O)(=O)c1ccc(Oc2ccccc2Cl)cc1,inhibition,[1],22.7%
O=C(Nc1cc(Cl)ccc1Br)c1cc(Cl)ccc1NS(=O)(=O)c1ccc(Oc2ccccc2Cl)cc1,inhibition,[1],24.1%
O=C(Nc1ccc(Oc2ccc(Cl)cc2)cc1)c1cc(Cl)ccc1NS(=O)(=O)c1ccc(Oc2ccccc2Cl)cc1,inhibition,[1],14.2%
CC(=O)Nc1ccc(NC(=O)c2cc(Cl)ccc2NS(=O)(=O)c2ccc(Oc3ccccc3Cl)cc2)cc1,inhibition,[1],63.1%
CCOc1ccccc1CCNC(=O)c1cc(Cl)ccc1NS(=O)(=O)c1ccc(Oc2ccccc2Cl)cc1,inhibition,[1],9.83%
CNC(=O)c1cc(Cl)ccc1NS(=O)(=O)c1ccc2[nH]cnc2c1,inhibition,"PRVABC59, Concentration 49.5 uM, Number of replicates 2.0, Standard deviation 2.3657282322003765 %",-9.41%
Cc1cc(CO)c2cccc(Nc3cc(C)on3)c2n1,inhibition,"PRVABC59, Concentration 49.95 uM, Number of replicates 2.0, Standard deviation 0.1664787029188791 %",-8.71%
CN(C(=O)c1cc(Cl)ccc1NS(=O)(=O)c1ccc(Oc2ccccc2Cl)cc1)[C@H]1CS(=O)(=O)C[C@@H]1O,inhibition,[1],1.21%
Cc1cc(CO)c2cccc(C[C@H](NC(=O)c3cc(C(=O)O)[nH]n3)C(=O)O)c2n1,inhibition,"PRVABC59, Concentration 49.95 uM, Number of replicates 2.0, Standard deviation 1.6911148062176817 %",1.37%
same,inhibition,"PRVABC59, Concentration 99.9 uM, Number of replicates 2.0, Standard deviation 1.9620942703325182 %",8.92%
O=Cc1ccc(N2CCC(C(=O)Nc3ccc(C(F)(F)F)cc3[N+](=O)[O-])CC2)cc1,inhibition,[2],22.3%
O=C(c1cc(Cl)ccc1NS(=O)(=O)c1ccc(Oc2ccccc2Cl)cc1)N1CCC(c2nc3ccccc3[nH]2)CC1,inhibition,[1],20.5%
Cc1cc(CO)c2cccc(Cc3cccc(C(=O)Nc4nonc4C(N)=O)c3)c2n1,inhibition,"PRVABC59, Concentration 49.95 uM, Number of replicates 2.0, Standard deviation 1.609742570683987 %",20.1%
same,inhibition,"PRVABC59, Concentration 99.9 uM, Number of replicates 2.0, Standard deviation 0.8074931564941592 %",55.3%
Cc1cc(CO)c2cccc(Nc3nonc3C(N)=O)c2n1,inhibition,"PRVABC59, Concentration 49.95 uM, Number of replicates 2.0, Standard deviation 1.4175935710362748 %",4.15%
same,inhibition,"PRVABC59, Concentration 99.9 uM, Number of replicates 2.0, Standard deviation 2.0633301575187155 %",4.07%
Cc1cc(CO)c2cccc(Cc3ccccc3C(=O)Nc3nonc3C(N)=O)c2n1,inhibition,"PRVABC59, Concentration 49.95 uM, Number of replicates 2.0, Standard deviation 0.12584307180819165 %",-4.45%
same,inhibition,"PRVABC59, Concentration 99.9 uM, Number of replicates 2.0, Standard deviation 0.39850300453014226 %",-1.53%
Cc1cc(CO)c2cccc(CC(=O)Nc3nonc3C(N)=O)c2n1,inhibition,"PRVABC59, Concentration 49.95 uM, Number of replicates 2.0, Standard deviation 0.05598719921229546 %",82%
same,inhibition,"PRVABC59, Concentration 99.9 uM, Number of replicates 2.0, Standard deviation 1.0790078750483718 %",86.1%
Cc1cc(CO)c2cccc(Cc3cccc(C(=O)N[C@@H](CCC(N)=O)C(=O)O)c3)c2n1,inhibition,"PRVABC59, Concentration 49.95 uM, Number of replicates 2.0, Standard deviation 1.9977585963676485 %",14.4%
same,inhibition,"PRVABC59, Concentration 99.9 uM, Number of replicates 2.0, Standard deviation 0.9280938346971718 %",36%
Cc1cc(CO)c2cccc(CC(=O)Nc3cccc(C(N)=O)c3)c2n1,inhibition,"PRVABC59, Concentration 49.95 uM, Number of replicates 2.0, Standard deviation 0.035627236808440856 %",58.9%
same,inhibition,"PRVABC59, Concentration 99.9 uM, Number of replicates 2.0, Standard deviation 0.025447255606513557 %",72.8%
Cc1cc(CO)c2cccc(Cc3ccccc3C(=O)N[C@@H](CCC(N)=O)C(=O)O)c2n1,inhibition,"PRVABC59, Concentration 49.95 uM, Number of replicates 2.0, Standard deviation 1.0696657731948411 %",-4.71%
same,inhibition,"PRVABC59, Concentration 99.9 uM, Number of replicates 2.0, Standard deviation 0.7655451252044032 %",0.649%
Cc1cc(CO)c2cccc(Cc3ccccc3C(=O)Nc3cccc(C(N)=O)c3)c2n1,inhibition,"PRVABC59, Concentration 49.95 uM, Number of replicates 2.0, Standard deviation 0.5610502494199251 %",-2.71%
same,inhibition,"PRVABC59, Concentration 99.9 uM, Number of replicates 2.0, Standard deviation 0.1363299663609753 %",0.693%
Cc1cc(CO)c2cccc(Cc3cccc(C(=O)Nc4cccc(C(N)=O)c4)c3)c2n1,inhibition,"PRVABC59, Concentration 49.95 uM, Number of replicates 2.0, Standard deviation 0.1992514179713741 %",-3.36%
same,inhibition,"PRVABC59, Concentration 99.9 uM, Number of replicates 2.0, Standard deviation 0.4299637092619174 %",-0.56%
Cc1cc(CO)c2cccc(Cc3cccc(C(=O)NCC(N)=O)c3)c2n1,inhibition,"PRVABC59, Concentration 49.95 uM, Number of replicates 2.0, Standard deviation 1.0591786257609663 %",-5.74%
same,inhibition,"PRVABC59, Concentration 99.9 uM, Number of replicates 2.0, Standard deviation 0.9490662751035868 %",-1.72%
Cc1cc(CO)c2cccc(CC(=O)N[C@@H](CCC(N)=O)C(=O)O)c2n1,inhibition,"PRVABC59, Concentration 49.95 uM, Number of replicates 2.0, Standard deviation 0.13741625923449508 %",69.6%
same,inhibition,"PRVABC59, Concentration 99.9 uM, Number of replicates 2.0, Standard deviation 0.11197439842459092 %",81.6%
Cc1cc(CO)c2cccc(CC(=O)Nc3ccc(C(=O)O)o3)c2n1,inhibition,"PRVABC59, Concentration 49.95 uM, Number of replicates 2.0, Standard deviation 1.3790313962849292 %",42.9%
same,inhibition,"PRVABC59, Concentration 99.9 uM, Number of replicates 2.0, Standard deviation 0.49288480262410383 %",40.6%

# From ChEMBL document CHEMBL5606458, “ASAP - ZIKV NS2B-NS3 protease fluorescence single point” (2024)
